Experimental findings from PubChem BioAssay (NCI) are described below.

About 83,000 compounds went through this panel and 20% of them were active in at least one assay; those are over-represented in the sample as a whole.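 Single-dose data. Exposure time 48 hours. Values below 10 considered active.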 A number with no mark means an inactive call. Active and inactive are the calls of the source.

The assay concerns SK-OV-3 ovarian. As to the kind of experiment: NCI-60 one-dose screen, 48 h (100 = growth as untreated, 0 = no growth, -100 = all killed). To be noted: 10 µM unless noted. As for the experimental part:
Growth inhibition of the SK-OV-3 human tumor cell line is measured as a screen for anti-cancer activity. Cells are grown in 96 well plates and exposed to the test compound for 48 hours. Compounds are tested at a single concentration, which is 10^-5 M for most compounds. The reported endpoint is percent growth (GI% or GIPRCNT), where numbers from 0 - 100% represent growth inhibition, and numbers from -100% - 0 represent cell death. For example, a value of 40 represents 60% growth inhibition. A value of 0 means no net growth occurred over the course of the experiment. A value of -40 indicates 40% of cells at the beginning of the experiment died by the end of the experiment. A value of -100 means all cells are dead at the end of the experiment.
NCI-60 Human Tumor Cell Lines Screen was performed using the standard one-dose NCI protocol, which is described in more detail at https://dtp.cancer.gov/discovery_development/nci-60/default.htm.
Compounds with GIPRCNT values below 10 were considered active. Activity score was based on GIPRCNT using the following formula: […]
Score is 0 for GIPRCNT values of 100 or above, 50 for GIPRCNT values of 0, and 100 for GIPRCNT values of -100.
Turning to `O=C(Nc1cccc(-c2nc(-c3ccc(NC(=O)c4cccs4)cc3Cl)no2)c1)Nc1ccc(NC(=O)C2CC2)c(C(F)(F)F)c1`, the growth is -30.6% (active). In the case of `O=C(CN1C(=O)CSC1=O)Nc1ccc(C(=O)/C=C/c2cc3ccccc3nc2Cl)cc1`, the growth is 101%. As for `CN1C(=O)N(C)C2Nn3c(s/c(=C\c4ccccn4)c3=O)=NC21` (stereo not given), the figure is 114%; as for `COc1ccc(CCN2C(=O)CSC2=S)cc1OC`, 99.1%. In the case of `CS(=O)(=O)c1ccc(-c2nn(-c3ccccc3)cc2/C=N/NC(=O)c2ccncc2)cc1`, the growth is 109%. As for `C#CCOc1ccc(C(Nc2cc(Cl)ccc2Cl)c2nnnn2C2CCCCC2)cc1` (stereo not given), the figure is 100%; as for `CC[C@@](C)(NC(=O)C(C)(C)NC(=O)[C@@H](NC(=O)[C@@H]1CCCN1C(=O)C(C)(C)NC(=O)[C@H](CC(C)C)NC(=O)CNC(=O)C(C)(C)NC(=O)[C@@H](NC(=O)C(C)(C)NC(=O)[C@H](CCC(N)=O)NC(=O)[C@H](C)NC(=O)C(C)(C)NC(=O)[C@H](C)NC(=O)C(C)(C)NC(=O)[C@H](C)NC(=O)C(C)(C)NC(C)=O)C(C)C)C(C)C)C(=O)N[C@@H](CCC(N)=O)C(=O)N[C@@H](CCC(N)=O)C(=O)N[C@H](CO)CC1CCCCC1`, 18.5% [5 µM]; as for `C=CCn1c(SCC(=O)c2ccc(OC)cc2)nnc1-c1ccc(OC)cc1`, 105%. For `O=C1c2c(c3c4ccc(Br)cc4oc3c3[nH]c4ccccc4c23)C(=O)N1CCO`, the growth is 37.4%.

Turning to `COc1ccc(-c2cc(-c3cccc4ccccc34)n3c(n2)nc2ccccc23)cc1OC`, the growth is 35.3%.

With `C#C[C@]1(O)CC[C@H]2[C@@H]3CC=C4c5sc(Nc6cccc(Cl)n6)nc5CC[C@]4(C)[C@H]3CC[C@@]21C`, the growth was -13.7% (active). The figure for `COc1cc(/C=N/n2cnc3oc(-c4ccccc4)cc3c2=N)cc(CN2CCN(C)CC2)c1O` is 91.3%. On to `CCc1ccc(NC(=O)N[C@@H](Cc2cccc(F)c2)C(=O)N[C@@H]2C(=O)N3CCC[C@H]3C(=O)N3CCCC[C@H]3C(=O)N[C@@H](CO)C(=O)N3C[C@H](C)C[C@H]3C(=O)O[C@H]2C)c(F)c1`, for which the growth was 21.8%.

Consider `CN(C)C(=O)c1ccccc1-n1cnc2ccccc2c1=O`, for which the growth is 107%.

Turning to `O=C(Nc1cccc(-c2nc(-c3ccc(NC(=O)c4cccnc4)cc3Cl)no2)c1)Nc1ccc(NC(=O)C2CC2)c(C(F)(F)F)c1`, the growth was -48.3% (active). For `CC(=O)NC(C)(C)C(=O)N1CCC[C@H]1C(=O)NC(C)(C)C(=O)N[C@@H](C)C(=O)NC(C)(C)C(=O)N[C@@H](C)C(=O)N[C@@H](CCC(N)=O)C(=O)NC(C)(C)C(=O)N[C@H](C(=O)NC(C)(C)C(=O)NCC(=O)N[C@@H](CC(C)C)C(=O)NC(C)(C)C(=O)N1CCC[C@H]1C(=O)N[C@H](C(=O)NC(C)(C)C(=O)NC(C)(C)C(=O)N[C@@H](CCC(N)=O)C(=O)N[C@@H](CCC(N)=O)C(=O)N[C@H](CO)Cc1ccccc1)C(C)C)C(C)C`, the growth is 74% [4.25 µM]. The figure for `COc1ccc(S(=O)(=O)NCCCNc2nccc(-n3cnc4ccccc43)n2)cc1` is 96.2%. With `COc1ccc2c(c1)c(-c1nnc(N)nc1-c1cn(C)c3ccccc13)cn2C`, the growth was 102%. As for `C#CCOc1ccccc1C(Nc1ccccc1)c1nnnn1C1CCCCC1` (stereo not given), the figure is 101%. As for `Cn1cc(-c2nn3c(=O)cc(-c4ccccc4)nc3s2)c2cc(F)ccc21`, the figure is 68.4%; as for `CCOP(=O)(OCC)OC[C@]12CCC(C)(C)C[C@H]1C1=CC[C@@H]3[C@@]4(C)C/C(=C\c5cccnc5)[C@H](OP(=O)(OCC)OCC)C(C)(C)[C@@H]4CC[C@@]3(C)[C@]1(C)CC2`, 34.8%. As for `CCOC(=O)c1ccc(N/C=C/C(=O)c2ccccc2)cc1`, the figure is 113%. As for `CN1CCN(c2ccc(C(=O)Nc3cccc(-c4cn(-c5ccc(S(N)(=O)=O)cc5)nn4)c3)cc2C(F)(F)F)CC1`, the growth is 102%. As for `O=C1c2c(c3c4cc(Br)ccc4[nH]c3c3ccc4ccccc4c23)C(=O)N1CCN1CCCCC1`, the figure is 57%; as for `N#Cc1c(NC(=O)c2ccccc2C(F)(F)F)sc2c1CCC(=O)C2`, 91.1%; as for `CC(C)=CCC[C@](C)(O)[C@H]1CC[C@]2(C)[C@@H]1CC[C@@H]1[C@@]3(C)CCC(NC(=O)c4ccccc4C(=O)O)C(C)(C)[C@@H]3CC[C@]12C` (stereo not given in full), 104%. The figure for `Nc1nc(-c2cccc([N+](=O)[O-])c2)c(N=Nc2ccccc2[N+](=O)[O-])s1` is -46.6% (active). For the compound `COc1cnc2c(c1)C(=O)c1c-2n(CCCn2ccnc2)c(=O)c2cc(OC)c(OC)cc12`, the growth was -31.8% (active). As for `C=C(C)[C@@H]1CC[C@]2(C)[C@H](CC=C3[C@@H]4CC(C)(C)CC[C@]4(C(=O)NCC#CCN4CCN(C)CC4)CC[C@]32C)[C@@]1(C)CCC#N`, the figure is 94.5%; as for `COc1ccc(C2CC(c3ccc(Nc4nc(NCCO)nc(Nc5ccc(Cl)cc5)n4)cc3)=Nc3c(N)nc(N)nc3N2)cc1` (stereo not given), 112%. As for `COc1ccc(-c2nc(SCCC(C)C)nc(N/N=C\c3ccc(O)cc3)c2C#N)cc1`, the figure is 109%; as for `COc1ccccc1/C=C/C(=O)c1nnn(-c2ccc(C(=O)O)cc2)c1C`, 106%. Take `O=C(CCCCCCN1CC(=O)N2[C@@H](c3cccc(Cl)c3)c3[nH]c4ccccc4c3C[C@H]2C1=O)NO`: the growth is 51.8%. Take `C=CCn1c(SCC(=O)Nc2ccc(OC)cc2)nnc1-c1ccc(Cl)cc1`: the growth was 101%.

As to `CCN1C/C(=N\S(=O)(=O)c2ccccc2)N(CC)C1=S`, the growth is 118%.

Take `CN1C(=O)/C(=C/C=C/c2ccco2)SC1=S`: the growth is 98.9%. Take `COCCOc1ccc(-c2csc(NC(C)=O)n2)cc1NS(=O)(=O)c1cccc2c(N(C)C)cccc12`: the growth is 119%.

As for `CCn1c2ccc(/C=N/OCCCN(C)C)cc2c2cc(/C=N/OCCCN(C)C)ccc21`, the growth is 109%. In the case of `COc1ccc(Cn2cc3c(c2-c2cc(OC)c(OC)c(OC)c2)CCCc2cnoc2-3)cc1N`, the growth was 65.6%.

On to `CC1CCc2c(sc3nc(SCC(=O)N/N=C/c4cccc(O)c4O)n(-c4ccccc4)c(=O)c23)C1` (stereo not given), for which the growth is 107%.
